Hits are enriched below; roughly 8.1% of the tested compounds scored in any of these assays.
RORg inh: ROR gamma (mouse) transcription inhibition. P51450. Drosophila S2 Gal4-RORgamma UAS-luciferase reporter, 20 h. Potency, µM (top dose mostly 53.6 µM), for inactives: top-dose activity change, negative = inhibition, most hits filed as inhibitors. actives 5.4% (n = 310,000). AID 2551; further: on the % scale 0 is the no-effect control and ±100 the full control effect; nearly all actives have a fitted effect of over 60% in size
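A Gal4/UAS one-hybrid system in insect cells: metallothionein-promoter Gal4–ROR gamma fusion plus Photinus luciferase reporter. Copper sulfate 700 uM final, 20 hr ambient incubation, luminescent detection after 10 min with reagent.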
PINK1 modulator: changes PINK1 expression. AID 624263. actives 0.2% (n = 410,000). Potency, µM (series often up to 76.6 µM), inactives show at the top dose activation (PINK1 increase), hits mostly activators. PINK1 immunofluorescence, high-content cytometry, 24 h; active means well fitted activation curve with a large enough effect; inconclusive means small, poorly fitted or top-dose-only effect; cell line not stated here; further: % of control where 0% means no effect; nearly all actives have a fitted effect of over 65% in size
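Measures PINK1 amount and localization on or inside mitochondria by immunofluorescence. Stable cells get compounds at 5 concentrations for 24 hours before fixation and staining; CCCP controls included.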
ClpP mod: qHTS Assay for Activators of ClpP; ATP-dependent Clp protease proteolytic subunit (Bacillus subtilis (strain 168)), P80244; purified B. subtilis ClpP, FRET peptide cleavage, 20 min; Potency, µM (titrated, usually from 57.5 µM), without a hit: at the top dose activity change, negative = active; actives 1.9% (n = 340,000); AID 651965, 2013; active means well fitted falling curve with a large enough effect; inconclusive means small, poorly fitted or top-dose-only effect; inactive means no such curve, though single readings can be large or run the other way; further: the source files actives as falling curves though it sought activators and does not explain the sign; nearly all actives have a fitted effect of over 65% in size
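ClpP 10 microg/mL final, pH 8 Tris/KCl buffer with BSA, glycerol, Tween-20; compound pinned in; FRET-FV substrate; RT 20 min; Ex320/Em430; ΔFRET vs ADEP 5.8 microM, DMSO, no enzyme.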
VP16 counter: counter-screen for ROR gamma inhibitors: Gal4-VP16 reporter; Drosophila S2 Gal4-VP16 UAS-luciferase, luminescence, 20 h; Potency, µM (doses to about 53.6 µM), inactives show at the highest dose activity, negative = inhibition, usual class: inhibitors; actives 3.5% (n = 310,000); AID 2546;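 further: Gal4-VP16 expression switched on by copper sulfate through the metallothionein promoter; on the % scale 0 is the no-effect control and ±100 the full control effect; nearly all actives have a fitted effect of over 50% in size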
Sfp inh: Sfp phosphopantetheinyl transferase inhibition; Biochemical Sfp PPTase activity, qHTS; Potency, µM, inactives show largest response in the series, negative = inhibition, hits mostly inhibitors; AID 1490; actives 3.5% (n = 310,000);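 further: the enzyme is Sfp with the accession as filed and its product quenches rhodamine fluorescence; 0% = enzyme reaction without inhibitor and -100% = no enzyme wells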
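Reaction rates are the 30-min fluorescence difference (ex 525, em 598 nm) in wells containing 15 nM Sfp, 5 uM rhodamine-CoA and 12.5 uM BHQ-2-YbbR at pH 7.6 with 10 mM MgCl2.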
Epigenetic derep: epigenetic control regulation, reporter derepression. murine LDR cells, GFP reporter derepression, 30 h. Potency, µM (series often up to 53.9 µM), inactives show top-dose GFP activation, actives largely listed as activators. actives 0.2% (n = 280,000). AID 1865; further: % of control where 0% means no effect; nearly all actives have a fitted effect of over 60% in size
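Reporter derepression read as number of fluorescent GFP-positive objects, 20-120 um in size, counted by laser-scanning cytometer. Mouse LDR line with an epigenetically silenced CMV-GFP locus; compound incubation 30 h, 37 C.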
* = called active by the depositor; u = inconclusive; x = no result shown; [ ] = remark or other dose. Unless noted, the call rests on the fitted dose curve; in most records, active means well fitted curve in the direction sought with a large enough effect; inconclusive means small, poorly fitted or top-dose-only effect, or another doubt; inactive means no such curve, though single readings can be large; an effect the other way counts as inactive or inconclusive. Potency means the concentration at half of the fitted maximal effect.

SMILES | RORg inh | PINK1 modulator | ClpP mod | VP16 counter | Sfp inh | Epigenetic derep
COc1ccc(NC(=O)C2=C(C)Nc3ncnn3C2c2cccn2C)cc1 (stereo unspecified) | x | u | 2% | x | x | -2%
COc1cc(NC(=O)CN2CCCN(S(=O)(=O)c3ccc(F)cc3)CC2)cc(OC)c1 | x | 0% | 0% | x | x | -1%
COCCN(CCOC)S(=O)(=O)c1ccc(C(=O)Nc2nnc(C)o2)cc1 | 10µM* | 1% | 2% | u | 89µM* | -1%
Cc1ccccc1-c1nn2c(-c3ccccc3)nnc2s1 | -10%[10 µM] | -1% | -1% | 1% | 56µM* | 5%
CCn1c(SCC(=O)N/N=C/C=C\c2ccco2)nc2ccccc21 | u | 0% | x | u | 10µM* | -1%
Cc1ccc(S(=O)(=O)Nc2ccc(O)c(C(=O)O)c2)c(C)c1 | x | x | x | x | x | -3%
O=C1/C(=C\c2ccco2)SC(=S)N1c1ccc(O)cc1 | -31% | 5% | -1% | 1% | 16µM* | -4%
O=c1oc2cc(OCc3nn[nH]n3)ccc2c2c1CCCC2 | -7% | -1% | 24% | 3% | 14% | 1%
O=C(NC1CCN(C(=S)Nc2ccccc2Cl)CC1)C1CCCCC1 | -14% | 2% | x | -9% | 7% | x
COc1ccccc1NC(=O)c1ccc(Br)o1 | -10% | 1% | 1% | -4% | 6% | -2%
COCCNC(=O)CSCc1nc(-c2ccc(SC)cc2)oc1C | -40% | 1%[38.3 µM] | 25µM* | u | 7% | -1%
CCOc1ccccc1CNC(=O)c1cc(-c2ccc(Cl)s2)nc2ccccc12 | x | 6% | 28µM* | x | x | -1%
O=C1NC[C@H](Cc2ccc(O)cc2)N(CCc2cccc(F)c2)C1=O | x | -1% | -2% | x | x | x
O=C(N/N=C1/C[C@@H](O)[C@@H](O)[C@@H]2[C@@H]3C(=O)N(C4CCCCC4)C(=O)[C@H]3CC[C@H]12)OCc1ccccc1 | 16%[10 µM] | x | x | 12%[10 µM] | 9% | 1%[10.1 µM]
Cc1ccc(NC(=S)N(CCN(C)C)C(C)c2ccco2)c(C)c1 (stereo unspecified) | -37% | 1% | 0% | 2% | 11% | -1%
O=C(Nc1nccs1)c1ccc(Cl)c(S(=O)(=O)N2CCCCC2)c1 | 10µM* | 2% | -2% | u | 15% | -1%
Cc1cc(-c2cccc([N+](=O)[O-])c2)nc2ccccc12 | 12% | 7% | 0% | 13% | -18% | 0%
COC(=O)c1cccc(NC(=S)NCc2ccco2)c1 | u | 0% | x | -18% | -12% | -1%
Cc1ccc(-c2cc(C(=O)N/N=C/c3ccoc3)c3ccccc3n2)cc1 | 7.1µM* | 8% | 130% | 10µM* | 2% | x
Nc1ccccc1C(=O)NCc1ccc(Cl)cc1 | 2% | -1% | 7.1µM* | -14% | 5% | 1%
CC1CCN(C(=O)COC(=O)C2CCN(S(=O)(=O)c3c(Cl)cccc3Cl)CC2)CC1 | x | 6% | u | x | x | x
COc1ccc(NC(=O)c2cc(-c3ccc(C)o3)nc3ccccc23)cc1OC | 16% | 3% | 3.5µM* | -2% | 22µM* | -2%
CCCCn1c(-c2ccc([N+](=O)[O-])cc2)n[nH]c1=S | 2.2µM* | -1% | -3% | 8.9µM* | -8% | -1%

Screening data deposited in PubChem by National Center for Advancing Translational Sciences (NCATS).
